# Screens (PubChem)
# NPC1 prom act – NPC1 promoter activation. AID 485313. Huh7 NPC1 promoter luciferase reporter, 24 h. Potency, µM (highest dose often 9.22 µM), inactives show at the highest dose activation, most hits filed as activators. 320,000 compounds, 2.4% hits; further: % of control where 0% means no effect; nearly all actives have a fitted effect of over 60% in size
#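 Compounds in DMSO were transferred onto Huh7 NPC1-luciferase reporter cells pre-incubated 2 h; after 24 h at 37 °C, Amplite reagent was dispensed and luminescence recorded 10 min later.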
# FLuc modulator – firefly luciferase modulation, counter-screen for miR-21 project | P08659 | purified FLuc, Km substrates, luminescence inhibition | Potency, µM (titrated, usually from 57.5 µM), without a hit: top-dose activity change, negative = inhibition, actives largely listed as inhibitors | 360,000 compounds, 6.9% hits | AID 588342;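 further: plate controls were vehicle for no effect and reference inhibitor for full effect; nearly all actives have a fitted effect of over 55% in size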
# Target sequence (P08659 whole entry, looked up): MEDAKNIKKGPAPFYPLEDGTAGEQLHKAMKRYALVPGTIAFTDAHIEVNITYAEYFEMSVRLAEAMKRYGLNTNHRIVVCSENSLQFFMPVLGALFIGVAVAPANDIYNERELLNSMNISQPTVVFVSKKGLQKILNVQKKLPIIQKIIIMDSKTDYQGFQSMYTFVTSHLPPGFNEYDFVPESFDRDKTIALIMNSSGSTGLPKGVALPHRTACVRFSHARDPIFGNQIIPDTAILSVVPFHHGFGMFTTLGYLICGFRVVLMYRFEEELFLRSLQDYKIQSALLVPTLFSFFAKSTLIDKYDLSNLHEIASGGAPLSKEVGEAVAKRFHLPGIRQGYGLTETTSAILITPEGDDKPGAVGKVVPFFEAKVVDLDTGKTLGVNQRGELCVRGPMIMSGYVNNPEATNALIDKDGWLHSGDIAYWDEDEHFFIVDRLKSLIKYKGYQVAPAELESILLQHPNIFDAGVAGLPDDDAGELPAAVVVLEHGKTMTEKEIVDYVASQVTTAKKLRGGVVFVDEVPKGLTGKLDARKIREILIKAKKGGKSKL
#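 Biochemical qHTS of compounds, final roughly 60 µM downward over six points, against 10 nM purified firefly luciferase using Km concentrations of substrates (10 uM D-luciferin, 10 uM ATP) in Tris acetate pH 7.5 buffer; luminescence output.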
# Rab9 prom act – activators of Rab9 promoter. Huh7 Rab9 promoter-luciferase reporter, luminescence, 24 h. Potency, µM (titrated, usually from 9.22 µM), for the others: at the highest dose activation, negative = inhibition, actives largely listed as activators. 320,000 compounds, 2.8% hits; further: % of control where 0% means no effect; nearly all actives have a fitted effect of over 60% in size
#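 Stable Rab9-luc Huh7, 1500 cells/well, 2 h settle; cmpd in DMSO, 24 h, 37 °C/5% CO2; luciferase reagent 10 min RT; luminescence.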
# ELG1 genotox – induces genotoxicity in HEK293T cells with luciferase-tagged ELG1; 330,000 compounds, 1.3% hits; AID 504466; Potency, µM (doses to about 46 µM), for inactives: top-dose activity change, positive = activation, most hits filed as activators; HEK293T ELG1-luciferase reporter, luminescence, 16 h; further: % of control where 0% means no effect; nearly all actives have a fitted effect of over 60% in size
#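 Luminescence read-out: rising ELG1-luciferase signal, reflecting elevated ELG1 protein under genetic stress, flags genotoxic compounds. Cells were treated for 16 hr at 37 °C before ONE-Glo detection.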
# ELG1 repair inh – ELG1-dependent DNA repair inhibition; HEK293T ELG1-luciferase reporter, luminescence, 16 h; DNA damage induced by 5-fluorouridine; 330,000 compounds, 2.3% hits; Potency, µM (doses to about 46.1 µM), for inactives: at the top dose activity change, negative = inhibition, most hits filed as inhibitors; further: on the % scale 0 is the no-effect control and ±100 the full control effect; nearly all actives have a fitted effect of over 55% in size
#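 In this reporter screen, reduction of luminescence relative to DMSO vehicle indicated activity. Compounds and 5-fluorouridine were added together to 2,000 cells per well, incubated for 16 hr at 37 °C, then developed with ONE-Glo.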
# SMN2 splice up – increases expression of the SMN2 splice variant; 210,000 compounds, 2.8% hits; AID 1458; Potency, µM (top dose mostly 46.1 µM), without a hit: top-dose activity change, positive = activation, actives largely listed as activators; HEK293 SMN2-luciferase splicing reporter, luminescence, 30-36 h; further: % of control where 0% means no effect; nearly all actives have a fitted effect of over 55% in size
#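 HEK293 cells carry an SMN2 minigene-luciferase reporter in which exon 7 inclusion puts luciferase in frame. Cells were seeded at 2000 cells/well, attached for 10-12 hours, then exposed to compounds for 30-36 hours at 37C before ONE-Glo luminescence.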
# * hit, by the source's call; u = inconclusive; x = no result given; [ ] = another dose, or the depositor's remark. A selection: hits, their analogues and other compounds. The true share with any hit is near 9.2%. The call rests on the fitted dose curve; in most records, active means well fitted curve in the direction sought with a large enough effect; inconclusive means small, poorly fitted or top-dose-only effect, or another doubt; inactive means no such curve, though single readings can be large; an effect the other way counts as inactive or inconclusive. Potency means the concentration at half of the fitted maximal effect.
SMILES,NPC1 prom act,FLuc modulator,Rab9 prom act,ELG1 genotox,ELG1 repair inh,SMN2 splice up
CCN(C(=O)CSc1nnc(-c2ccc(F)cc2)n1C)C1CCS(=O)(=O)C1 (centres undefined),x,x,x,1.6%,18.2%,x
Cn1c(SCC(=O)c2ccccc2)nnc1-c1ccccn1,u,16.9µM*,3.55µM*,u,u,x
Cc1ccsc1/C=N\NC(=O)c1ccc2c(c1)OCO2,1.41µM*,3.79µM*,1.41µM*,u,u,u
Cc1cccc2[nH]c3c(N4CC=C(c5ccc(F)cc5)CC4)ncnc3c12,-6.5%,-11.8%,-4.8%,-12.4%,11.6µM*,x
Cc1cc(N/N=C/c2ccc(O)cc2O)nc(-n2nc(C)cc2C)n1,-32.5%,-9.2%,-43.3%,-6.7%,23.1µM*,-91.1%
O=C(NN=C1CCCCCC1)c1c[nH]c2ccccc12,0.0%,12µM*,-1.3%,-1.3%,13.9%,7.1%
CCC(C)NC(=O)C1CCC(CNS(=O)(=O)c2ccccc2)CC1 (centres undefined),-2.8%,-1.6%,0.1%,-2.4%,-0.1%,x
O=C(N/N=C/c1ccco1)c1cc(-c2ccncc2)nc2ccccc12,-14.6%,u,-3.7%,3.0%,-10.2%,x
C(=N\n1cnnc1)/c1ccc2ncccc2c1,-5.8%,3.3%,3.8%,0.5%,16.3%,-6.7%
CCC(C)N(C(=O)CSc1nc(C)nc2ccccc12)C1CCS(=O)(=O)C1 (centres undefined),1.3%,-2.8%,0.8%,-6.0%,-29.0%,x
CN1c2ccccc2C(C)(C)C12C=Nc1c(ccc3ccccc13)O2 (centres undefined),-3.4%,15.1µM*,8.0%,-1.6%,u,-41.5%
COc1ccc(C(=O)/C=C/Nc2ccc([N+](=O)[O-])cc2)cc1,u,-25.3%,u,0.7%,u,u
CS(=O)(=O)c1ccc(Cl)c(NC(=O)CCc2ccccc2)c1,-0.8%,-3.9%,3.3%,-4.7%,-9.3%,-0.1%
O=C(NCCn1ccc2ccccc21)c1ccc2c(c1)OCO2,0.891µM*,6.75µM*,1.12µM*,2.31µM*,u,8.91µM*
Cn1c(N=NC(=O)c2ccccc2)c(O)c2ccccc21,0.708µM*,0.849µM*,0.562µM*,u,u,1.26µM*
Cc1sc(NC(=O)C2C3CCC(O3)C2C(=O)O)nc1-c1ccc(CC(C)C)cc1 (centres undefined),6.8%,15.1µM*,20.2%,u,u,20.5%
Cc1cccc(Nc2ncccc2C(=O)O)c1C,9.8%,21.3µM*,2.1%,11.0%,16.7%,x
Cc1cc(N2CCOCC2)nc2ccc(NC(=O)CCC(=O)N3CCCC(C)C3)cc12 (centres undefined),3.98µM*,21.3µM*,u,u,u,12.6µM*
COc1ccccc1-c1nccc(NCc2cccc(C)c2)n1,x,x,x,x,x,-31.8%
COc1ccccc1NC(=O)C1=C(C)Nc2nc(CCCO)nn2C1c1cccc(O)c1 (centres undefined),x,6.3%,x,x,x,x
CCOC(=O)C(=O)Nc1ccc(F)cc1,7.3%,-11.4%,-1.5%,-3.7%,u,3.8%
CN(C)c1ccc(S(=O)(=O)NCC(=O)N2CCN(c3ccccc3)CC2)cc1[N+](=O)[O-],1.3%,5.2%,-3.3%,-8.5%,16.9%,x
O=C(c1ccccc1F)N1CCc2ccccc21,-2.8%,0.1%,-0.9%,-4.1%,1.7%,2.1%
COc1ccc(/C=C/C(=O)Nc2cccc(F)c2)cc1S(=O)(=O)N1CCOCC1,-12.2%,-14.8%,-5.7%,-15.5%,20.6µM*,-45.3%
NC(=O)C1CCCN(C(=O)c2ccc(-c3cccc(Cl)c3Cl)o2)C1 (centres undefined),u,9.53µM*,u,u,u,x
SMILES,NPC1 prom act,FLuc modulator,Rab9 prom act,ELG1 genotox,ELG1 repair inh,SMN2 splice up
CCCOC(=O)c1c(NC(=O)C2c3ccccc3Oc3ccccc32)sc2c1CCCC2,x,0.0%,x,x,x,-8.6%
CCCN1C(=O)c2ccc(C(=O)Nc3nccs3)cc2C1=O,-1.8%,u,-4.8%,4.6%,29.2%,-16.3%
COc1cc(NC(=O)c2noc3c2CC(C)CC3)c(OC)cc1Cl (centres undefined),x,-9.8%,x,x,x,x
Cn1nc(C(F)(F)F)c(C#N)c1N1CCN(c2ccccn2)CC1,-0.3%,-6.4%,0.7%,-7.5%,u,-11.8%
CN(C)CCCCOc1ccc(Br)cc1Cl,-11.1%,0.6%,2.7%,-1.2%,-3.4%,-19.7%
Cc1ccsc1/C=N/NC(=O)c1ccc2nc[nH]c2c1,22.8%,u,u,8.9%,u,21.1%
COc1cc(-c2nnn(CC(=O)NC3CCS(=O)(=O)C3)n2)ccc1OCc1ccccc1 (centres undefined),u,12µM*,17.9%,u,u,u
C/C(=N\NC(=O)c1cc2ccccc2cc1O)c1ccc(C)o1,27.3%,9.53µM*,u,-0.3%,u,x
Cc1ccc(/C=C(\C#N)c2nc3ccccc3[nH]2)s1,0.794µM*,4.78µM*,0.355µM*,u,u,u
COc1ccc(/C(N)=N/OC(=O)CCc2ccccc2)cc1,8.9%,u,18.7%,u,u,x
CCOC(=O)N1CCN(C(=O)C2CCCN(c3nc4ccc(OCC)cc4s3)C2)CC1 (centres undefined),10.8%,12µM*,4.9%,-0.8%,-14.0%,21.4%
COc1ccc(CC(=O)Nc2cc(C)on2)cc1,-5.1%,-6.2%,1.0%,-0.4%,8.4%,11.9%
CCOC(=O)c1csc(NC(=O)C2=COCCO2)n1,2.51µM*,15.1µM*,2.82µM*,9.2µM*,u,x
O=C(Nc1ccccc1)Nc1nccs1,16.1%,23.9µM*,24.8%,-0.8%,u,u
